PubChem BioAssay
Measured potencies and affinities stand elsewhere. Results filed as inconclusive are left out. Activity calls are given as the source filed them.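 The calls were made as follows, unless noted: active = a dose-response fit showing signal loss, with half-maximal concentration no higher than twice the top tested dose; inconclusive = flat fit between 30% and 70% signal loss, or poor fit; inactive = the rest.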

Legend:
[1] = Cryptococcus neoformans growth inhibition, dose response, Alamar Blue, cherry-picks (AID 686998;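 active = falling signal with fitted half-maximal potency no higher than twice the top valid tested dose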); conditions: 24 h; series mostly up to 35 µM
[2] = inducers of Cryptococcus neoformans cell lysis, dose response, AK release luminescence, cherry-picks (AID 687000;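 active = fitted dose curve reaches 40% lysis signal rise at or below the highest valid concentration tested for that sample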;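 also: luminescent detection of adenylate kinase leaking from lysed yeast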); conditions: C. neoformans lysis, adenylate kinase release luminescence, 4 h, 100% = twice the neutral-control signal; series mostly up to 15 µM
[3] = HepG2 cell cytotoxicity, dose response, cytotoxicity control, cherry-picks, set 2 (AID 687002); conditions: HepG2 viability, ATP luminescence (CellTiter-Glo), 48 h; series mostly up to 26 µM

Measured: outcome

C[C@@H]1CN([C@@H](C)CO)S(=O)(=O)c2ccc(C#Cc3ccccn3)cc2O[C@H]1CN(C)Cc1ccccc1
inactive: all assays above

C[C@@H]1CN([C@@H](C)CO)C(=O)c2cccc(NS(C)(=O)=O)c2O[C@@H]1CN(C)C(=O)Nc1ccc2c(c1)OCO2
inactive: all assays above

CC(C)CC#Cc1ccc2c(c1)O[C@@H](CN(C)C(=O)C1CCC1)[C@@H](C)CN([C@H](C)CO)S2(=O)=O
inactive: all assays above

COc1ccccc1C(=O)Nc1ccc2c(c1)C(=O)N(C)C[C@H](OC)[C@@H](C)CN(CC1CC1)[C@@H](C)CO2
inactive: all assays above

CCNC(=O)Nc1ccc2c(c1)C(=O)N(C)[C@H]1CC[C@H](CC(=O)Nc3ccccc3F)O[C@@H]1CO2
inactive: all assays above

CN(C)C(=O)c1ccc(-c2ccc([C@H]3[C@H]4CN(CCC(F)(F)F)CCCCN4[C@H]3CO)cc2)cc1
inactive: all assays above

C=CCNC(=O)CN(c1ccc(F)cc1)S(=O)(=O)c1ccc(OC)cc1
inactive: all assays above

COCCNC(=O)C[C@H]1CC[C@@H]2[C@H](COC[C@H](O)CN2S(=O)(=O)c2ccccc2C)O1
inactive: all assays above

O=C([C@@H]1[C@@H](CO)[C@@H]2Cn3c(cccc3=O)[C@@H]2N1CCC(F)(F)F)N1CCCCC1
inactive: all assays above

CCOC(=O)CNC(=O)CSc1ncnc2c1cnn2-c1ccc(OC)cc1
inactive: all assays above

C[C@@H]1CN([C@@H](C)CO)C(=O)CCCn2nncc2CO[C@@H]1CN(C)Cc1cccc(C(F)(F)F)c1
inactive: all assays above

Cc1cccc(C)c1NC(=O)C(C)N1CCCC1 (stereo not drawn)
inactive: all assays above

Cc1cccc(-c2ccc([C@@H]3[C@H]4CN(C(=O)c5ccc6c(c5)OCO6)CCCCN4[C@H]3CO)cc2)c1
inactive: all assays above

CC(C)NC(=O)Nc1ccc2c(c1)CC(=O)N([C@@H](C)CO)C[C@@H](C)[C@@H](CN(C)Cc1ccc(Oc3ccccc3)cc1)O2
inactive: all assays above

C[C@@H]1CN([C@@H](C)CO)C(=O)c2cc(NC(=O)Nc3ccc4c(c3)OCO4)ccc2O[C@H]1CN(C)Cc1ccc(Oc2ccccc2)cc1
inactive: all assays above

CCCC#Cc1ccc2c(c1)O[C@H](CN(C)CCC)[C@H](C)CN([C@@H](C)CO)S2(=O)=O
inactive: all assays above

Cc1ccc(N(C(=O)C2CCC(=O)N2)C2(C(=O)NC3CCCCC3)CCCCC2)cc1 (stereo not drawn)
inactive: all assays above

CNC(=O)C[C@H]1CC[C@H]2[C@@H](COc3ccc(NC(=O)Nc4cccc(C#N)c4)cc3C(=O)N2C)O1
inactive: all assays above

COc1ccc(NC(=O)Nc2ccc3c(c2)C(=O)N([C@H](C)CO)C[C@H](C)[C@H](CN(C)C(=O)Cc2ccccc2)OCCCC[C@H](C)O3)cc1
inactive: all assays above

COCCNC(=O)C[C@H]1C=C[C@@H](NS(=O)(=O)c2ccc(C)cc2)[C@H](CO)O1
inactive: all assays above

CCc1ccc(NC(=O)C2NC(=O)CC2c2ccccc2)cc1 (stereo not drawn)
inactive: all assays above

CCC(=O)N[C@@H]1C=C[C@H](CC(=O)NCC2CCCCC2)O[C@H]1CO
inactive: all assays above

Cc1noc(C)c1NC(=O)Nc1ccc2c(c1)C(=O)N([C@H](C)CO)C[C@@H](C)[C@H](CN(C)S(C)(=O)=O)OCCCC[C@@H](C)O2
inactive: all assays above

C[C@@H]1CN([C@@H](C)CO)C(=O)CCCn2cc(nn2)CO[C@@H]1CN(C)C(=O)NC1CCCC1
inactive: all assays above

O=S(=O)(c1ccc(F)cc1)N1C[C@@H]2[C@H](c3ccccc31)[C@@H](CO)N2Cc1ccccc1Cl
inactive: all assays above

CNC(=O)CN(c1ccc(C)cc1)S(=O)(=O)c1ccccc1
inactive: all assays above

CC(C)NC(=O)Nc1ccc2c(c1)C(=O)N([C@@H](C)CO)C[C@H](C)[C@@H](CN(C)Cc1ccc3c(c1)OCO3)OCCCC[C@@H](C)O2
inactive: all assays above

C[C@@H]1CCCCO[C@@H](CN(C)Cc2ccncc2)[C@@H](C)CN([C@H](C)CO)C(=O)c2cc(NC(=O)c3ccncc3)ccc2O1
inactive: all assays above

C[C@H]1CN([C@@H](C)CO)S(=O)(=O)c2ccc(C#Cc3ccccn3)cc2O[C@@H]1CN(C)Cc1ccccc1
inactive: all assays above

CNC[C@H]1Oc2ccc(NC(=O)Cc3cn(C)c4ccccc34)cc2CC(=O)N([C@@H](C)CO)C[C@H]1C
inactive: all assays above

COc1cccc(S(=O)(=O)Nc2ccc3c(c2)OC[C@H](C)NC[C@@H](C)[C@H](OC)CN(C)C3=O)c1
inactive: all assays above

C[C@H]1CN([C@@H](C)CO)S(=O)(=O)c2ccc(C#Cc3cccc(F)c3)cc2O[C@@H]1CN(C)C(=O)NC1CCCCC1
inactive: all assays above

C[C@@H]1CN([C@@H](C)CO)C(=O)c2cc(NC(=O)CCN3CCOCC3)ccc2O[C@@H]1CN(C)Cc1ccc(C(=O)O)cc1
inactive: all assays above

COc1ccccc1CNC(=O)C[C@@H]1C[C@H]2c3cc(NC(=O)Nc4ccccc4F)ccc3O[C@H]2[C@@H](CO)O1
inactive: all assays above

COc1ccc(NC(=O)N(C)C[C@H]2OCCCC[C@@H](C)Oc3ccc(N(C)C)cc3C(=O)N([C@H](C)CO)C[C@H]2C)cc1
inactive: all assays above

COc1ccc(C(=O)NC(=S)Nc2cccc(Cl)c2N2CCOCC2)cc1[N+](=O)[O-]
inactive: all assays above

Cc1noc(C)c1S(=O)(=O)Nc1ccc2c(c1)C(=O)N([C@H](C)CO)C[C@H](C)[C@H](CN(C)Cc1ccncc1)O2
inactive: all assays above

Cc1cc(C(=O)Nc2ccc3c(c2)C(=O)N(C)[C@@H]2CC[C@@H](CC(=O)N[C@@H](C)c4ccccc4)O[C@@H]2CO3)no1
inactive: all assays above

O=C(NC1CCCC1)N1CCCCN2[C@H](CO)[C@H](c3ccc(-c4cncnc4)cc3)[C@@H]2C1
inactive: all assays above

CCCNC(=O)N1C[C@@H]2[C@H](c3ccccc31)[C@H](CO)N2Cc1ccc(OC)cc1
inactive: all assays above

Cc1ccccc1CN(C)C[C@H]1OCc2cn(nn2)CCCC(=O)N([C@@H](C)CO)C[C@H]1C
inactive: all assays above
